Assay outcomes as filed in PubChem.
Most compounds without a hit are left out; they make up all but 2.8% or so of the library.
PI5P4Ka inh: PI5P4K alpha (human) kinase inhibition; PI5P4Kalpha enzyme, ADP-Glo luminescence, 60 min; active compounds read low; hit rate 1.2% among 330,000; AID 652105; max response, %; P48426; active = max response of -50% or lower; inconclusive = between -30% and -50%; inactive = -30% or higher; also: value at the top dose of about 77 µM; % is scaled to controls: 0 for no effect and ±100 for the full control effect
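Quantitative HTS of the MLSMR library against PI5P4Kalpha with substrate. ATP added last at 5 microM final; room temperature, 60 minutes. Remaining ATP depleted, ADP converted and read as luminescence.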
Pol eta inh: DNA polymerase eta (human) inhibition | AID 588591 | Potency, µM (top dose mostly 114 µM), for inactives: top-dose activity change, negative = inhibition, usual class: inhibitors | hit rate 1.2% among 390,000 | recombinant Pol eta, fluorescent DNA replication assay | Q9Y253; also: potency is read from the fitted curve at half-maximal effect; % is scaled to controls: 0 for no effect and ±100 for the full control effect
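Pol eta at 10 nM preincubated with compounds 15 min at room temperature; reaction started with fluorescent substrate (50 nM final) and read kinetically at 0 and 10 min.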
Pol kappa inh: inhibitors of human DNA polymerase kappa | Q9UBT6 | purified Pol kappa, fluorescent DNA synthesis assay, 10 min | Potency, µM (top dose mostly 107 µM), inactives show top-dose activity, negative = inhibition, usual class: inhibitors | hit rate 0.53% among 400,000; also: potency is read from the fitted curve at half-maximal effect; % is scaled to controls: 0 for no effect and ±100 for the full control effect
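Kinetic fluorescence readout at 0 and 10 min followed reaction start with substrate at 50 nM final. Beforehand, enzyme (10 nM Pol kappa) stood 15 min with compound at room temperature; buffer-only wells were negative controls.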
POLI inh: blocks human DNA polymerase iota activity; Pol iota fluorescent replication assay, 10 min; hit rate 1% among 390,000; AID 588590; Q9UNA4; Potency, µM (top dose mostly 115 µM), without a hit: at the top dose activity, negative = inhibition, most hits filed as inhibitors; also: potency is read from the fitted curve at half-maximal effect
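Fluorescent replication assay read twice, at 0 min and 10 min after adding 50 nM (final) substrate. Enzyme (10 nM) and compounds were first incubated 15 min at room temperature; enzyme-free buffer wells were negative controls.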
WRN helicase inh: blocks human WRN helicase; Q14191; WRN helicase unwinding, fluorescent forked duplex, kinetic; Potency, µM (series often up to 114 µM), for the others: at the top dose activity change, negative = inhibition, usual class: inhibitors; hit rate 0.46% among 360,000; also: potency is read from the fitted curve at half-maximal effect; % is scaled to controls: 0 for no effect and ±100 for the full control effect; nearly all actives have a fitted effect of over 55% in size
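Primary qHTS, 1536-well format. 20 nM WRN + compound, 15 min RT; start with 100 nM forked fluorophore/quencher duplex, 2 mM ATP (final); kinetic read ex 525/em 598 nm.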
Pol beta inh: blocks human DNA polymerase beta activity; Pol beta primer extension/strand displacement, fluorescence kinetic; Potency, µM (series often up to 114 µM), without a hit: top-dose activity change, negative = inhibition, most hits filed as inhibitors; hit rate 1.3% among 340,000; AID 485314; also: potency is read from the fitted curve at half-maximal effect; % is scaled to controls: 0 for no effect and ±100 for the full control effect
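Curves were derived by four-parameter Hill fits of normalized qHTS data. The kinetic fluorescent primer-extension read was taken at 0 and 10 min after 50 nM substrate, following a 15 min room-temperature preincubation of 10 nM enzyme with compounds.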
Numbers without * were called inactive; ? = inconclusive; · = not tested or not shown; ! = not confirmed by another sample; [ ] = remark or other dose. Unless noted, calls follow the shape of the dose curve; as a rule, active = well fitted curve in the direction sought with a large enough effect; inconclusive = small, poorly fitted or top-dose-only effect, or another doubt; inactive = no such curve, though single readings can be large; an effect the other way counts as inactive or inconclusive.

SMILES	PI5P4Ka inh	Pol eta inh	Pol kappa inh	POLI inh	WRN helicase inh	Pol beta inh
COC(=O)c1sc(N2C(=O)C(O)=C(C(=O)c3ccc(C)o3)C2c2ccc([N+](=O)[O-])cc2)nc1C (stereo unspecified)	-82.9*	?	-10.2%	7.1%	3.1%[11.6 µM]	2.9%
Cc1cc(OCC(=O)Nc2ccc(CN3CCOCC3)cc2)c2c(C)cc(=O)oc2c1	-3.1	3.9%	-39.1%	50.1µM*	10.6%	23.3%
O=C(COC(=O)c1ccc2ncsc2c1)Nc1ncc(Cl)cc1Cl	-19.0	8.91µM*	-5.8%	?	-29.4%	0.3%
COc1ccc2c(C)cc(SCC(=O)Nc3cc(C(N)=O)cc(C(N)=O)c3)nc2c1	6.3	50.1µM*	-14.6%	35.5µM*	-6.3%[11.6 µM]	25.1µM*
C[C@H](NS(=O)(=O)c1ccc(Cl)c(Cl)c1)C(=O)OCc1cc(=O)n2cc(Br)ccc2n1	2.0	?	-24.7%	?	-2.6%[11.6 µM]	14.1µM*
NC(=S)n1[nH]c(-c2ccc([N+](=O)[O-])cc2)c(N=Nc2ccc(Cl)cc2)c1=O	?	?	?	20µM*	?	?
CC1CCN(S(=O)(=O)c2ccc(NC(=O)c3ccccc3F)cc2)CC1	-7.3	-12.4%	-7.7%	53.7%	?	6.1%
C=CCn1c(CSCc2ccc(Cl)cc2Cl)nnc1SCC(=O)Nc1ccc(C(=O)O)cc1	-73.9*	-1.8%	-3.0%	?	3.7%	0.5%
CCn1c(=O)c2sccc2n2c(CCCC(=O)N3CCN(c4cc(C)ccc4C)CC3)nnc12	·	-7.8%	2.8%	29.3%	·	13.7%
CCc1ccc(NC(=O)CS(=O)CC(=O)Nc2ccc(N3CCOCC3)cc2)cc1 (stereo unspecified)	-0.2	?	-11.0%	?	-16.5%	22.4µM*
COc1ccc(S(=O)(=O)N2CCN(Cc3ccco3)CC2)cc1	-5.0	-15.1%	2.3%	31.3%	-5.3%	-6.4%
Cc1nc2ccccc2c(=O)n1/N=C/c1ccccc1O	-0.2	-20.4%	-1.4%	42.5%	-6.3%	-118.9%
Cc1ccc(S(=O)(=O)N[C@@H](Cc2ccccc2)C(=O)N2CCC[C@@H]2C(=O)O)cc1	1.2	-13.1%	-1.4%	127.3%	7.4%	7.4%
O=C(O)c1cc(O)c2c(c1)[C@@H]([C@H]1c3cc(C(=O)O)cc(O)c3C(=O)c3c(O[C@@H]4O[C@H](CO)[C@@H](O)[C@H](O)[C@H]4O)cccc31)c1cccc(O[C@@H]3O[C@H](CO)[C@@H](O)[C@H](O)[C@H]3O)c1C2=O	-110.9*	0.794µM*	1.26µM*	-93.7%	3.16µM*	·
Cc1cc(=O)[nH]c2ccc(O)cc12	·	·	?	79.4µM*	·	·
Cc1nc2ccc(NC(=S)NCCCO)cc2nc1C	0.5	?	-14.2%	17.8µM*	1.8%	-0.3%
Cc1ccc(NC(=O)N2CC3CCCN3c3ccccc32)cc1Cl (stereo unspecified)	·	-7.3%	-24.1%	-7.9%	·	-10.5%
COc1ccc([N+](=O)[O-])cc1NC(=O)Nc1ccc(OC)c(OC)c1	3.4	-9.1%	-22.0%	-28.7%	?	20µM*
Nc1c(N=Nc2ccc(-c3ccc(N=Nc4cc(S(=O)(=O)O)c5ccccc5c4N)cc3)cc2)cc(S(=O)(=O)O)c2ccccc12	·	·	1.12µM*	·	·	·
O=C1C(N2CCOCC2)=C(n2nnc3ccccc32)C(=O)c2ccccc21	-9.8	44.7µM*	-6.7%	?	-0.5%	-3.6%
O=S(=O)(NCc1ccco1)c1ccccc1Br	0.7	-11.0%	-22.8%	89.1µM*!	6.6%	?
Cc1ccc2nc(N3C(=O)C(O)=C(C(=O)c4ccc(C)o4)C3c3cccc(O)c3)sc2c1 (stereo unspecified)	-58.3*	-19.2%	-4.2%	?	?	?
O=C(CSc1nc(C2CC2)nc2sc3c(c12)CCCC3)NCc1ccco1	·	-1.4%	-4.3%	8.1%	-3.7%	-3.2%
O=CNc1ccc(/C=C/c2ccnc3ccccc23)cc1	·	·	-4.3%	-28.8%	·	·
CCCCC1=CC2=CC(=O)C(C)(OC(=O)CC)C(=O)C2=CN1CCc1c[nH]c2ccccc12 (stereo unspecified)	-26.8	1.4%	-10.4%	36.6%	2.5%	17.8%
O=C(COc1ccc2c3c(c(=O)oc2c1)CCC3)Nc1ccc(CCO)cc1	0.0	50.1µM*	-3.4%	?	-14.9%[11.6 µM]	?
